The list is not random: actives were taken first. Their share in the collection is about 27%.
CYP2C9 act – human CYP2C9 activators, primary screen, biochemical, luminescence; Cytochrome P450 2C9 (Homo sapiens), P11712; recombinant CYP2C9, luciferin-H conversion; active compounds read high; factor 1 = untreated enzyme, 0 = blocked; activation factor at 5 µM; 1.4% of 96,000 active;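 active means activation factor of 2 or more for CYP2C9 at a 5 µM dose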;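 further: 0 = sulfaphenazole-blocked wells and 1 = vehicle-only wells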
Cav3 T inh – Cav3.2 calcium influx blockers – cell-based, Fluo-4 calcium fluorescence, FDSS, MLSMR library, primary screen. Voltage-dependent T-type calcium channel subunit alpha-1H (Homo sapiens), O95180. Cav3.2-expressing cells; active compounds read low. B-score at 10 µM. 4% of 100,000 active. AID 449739, 2010;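 active means single-dose well whose peak fluorescence ratio is a statistical outlier from its plate by either plate-standardised score or position-corrected B-score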
Target sequence (O95180 whole entry, looked up): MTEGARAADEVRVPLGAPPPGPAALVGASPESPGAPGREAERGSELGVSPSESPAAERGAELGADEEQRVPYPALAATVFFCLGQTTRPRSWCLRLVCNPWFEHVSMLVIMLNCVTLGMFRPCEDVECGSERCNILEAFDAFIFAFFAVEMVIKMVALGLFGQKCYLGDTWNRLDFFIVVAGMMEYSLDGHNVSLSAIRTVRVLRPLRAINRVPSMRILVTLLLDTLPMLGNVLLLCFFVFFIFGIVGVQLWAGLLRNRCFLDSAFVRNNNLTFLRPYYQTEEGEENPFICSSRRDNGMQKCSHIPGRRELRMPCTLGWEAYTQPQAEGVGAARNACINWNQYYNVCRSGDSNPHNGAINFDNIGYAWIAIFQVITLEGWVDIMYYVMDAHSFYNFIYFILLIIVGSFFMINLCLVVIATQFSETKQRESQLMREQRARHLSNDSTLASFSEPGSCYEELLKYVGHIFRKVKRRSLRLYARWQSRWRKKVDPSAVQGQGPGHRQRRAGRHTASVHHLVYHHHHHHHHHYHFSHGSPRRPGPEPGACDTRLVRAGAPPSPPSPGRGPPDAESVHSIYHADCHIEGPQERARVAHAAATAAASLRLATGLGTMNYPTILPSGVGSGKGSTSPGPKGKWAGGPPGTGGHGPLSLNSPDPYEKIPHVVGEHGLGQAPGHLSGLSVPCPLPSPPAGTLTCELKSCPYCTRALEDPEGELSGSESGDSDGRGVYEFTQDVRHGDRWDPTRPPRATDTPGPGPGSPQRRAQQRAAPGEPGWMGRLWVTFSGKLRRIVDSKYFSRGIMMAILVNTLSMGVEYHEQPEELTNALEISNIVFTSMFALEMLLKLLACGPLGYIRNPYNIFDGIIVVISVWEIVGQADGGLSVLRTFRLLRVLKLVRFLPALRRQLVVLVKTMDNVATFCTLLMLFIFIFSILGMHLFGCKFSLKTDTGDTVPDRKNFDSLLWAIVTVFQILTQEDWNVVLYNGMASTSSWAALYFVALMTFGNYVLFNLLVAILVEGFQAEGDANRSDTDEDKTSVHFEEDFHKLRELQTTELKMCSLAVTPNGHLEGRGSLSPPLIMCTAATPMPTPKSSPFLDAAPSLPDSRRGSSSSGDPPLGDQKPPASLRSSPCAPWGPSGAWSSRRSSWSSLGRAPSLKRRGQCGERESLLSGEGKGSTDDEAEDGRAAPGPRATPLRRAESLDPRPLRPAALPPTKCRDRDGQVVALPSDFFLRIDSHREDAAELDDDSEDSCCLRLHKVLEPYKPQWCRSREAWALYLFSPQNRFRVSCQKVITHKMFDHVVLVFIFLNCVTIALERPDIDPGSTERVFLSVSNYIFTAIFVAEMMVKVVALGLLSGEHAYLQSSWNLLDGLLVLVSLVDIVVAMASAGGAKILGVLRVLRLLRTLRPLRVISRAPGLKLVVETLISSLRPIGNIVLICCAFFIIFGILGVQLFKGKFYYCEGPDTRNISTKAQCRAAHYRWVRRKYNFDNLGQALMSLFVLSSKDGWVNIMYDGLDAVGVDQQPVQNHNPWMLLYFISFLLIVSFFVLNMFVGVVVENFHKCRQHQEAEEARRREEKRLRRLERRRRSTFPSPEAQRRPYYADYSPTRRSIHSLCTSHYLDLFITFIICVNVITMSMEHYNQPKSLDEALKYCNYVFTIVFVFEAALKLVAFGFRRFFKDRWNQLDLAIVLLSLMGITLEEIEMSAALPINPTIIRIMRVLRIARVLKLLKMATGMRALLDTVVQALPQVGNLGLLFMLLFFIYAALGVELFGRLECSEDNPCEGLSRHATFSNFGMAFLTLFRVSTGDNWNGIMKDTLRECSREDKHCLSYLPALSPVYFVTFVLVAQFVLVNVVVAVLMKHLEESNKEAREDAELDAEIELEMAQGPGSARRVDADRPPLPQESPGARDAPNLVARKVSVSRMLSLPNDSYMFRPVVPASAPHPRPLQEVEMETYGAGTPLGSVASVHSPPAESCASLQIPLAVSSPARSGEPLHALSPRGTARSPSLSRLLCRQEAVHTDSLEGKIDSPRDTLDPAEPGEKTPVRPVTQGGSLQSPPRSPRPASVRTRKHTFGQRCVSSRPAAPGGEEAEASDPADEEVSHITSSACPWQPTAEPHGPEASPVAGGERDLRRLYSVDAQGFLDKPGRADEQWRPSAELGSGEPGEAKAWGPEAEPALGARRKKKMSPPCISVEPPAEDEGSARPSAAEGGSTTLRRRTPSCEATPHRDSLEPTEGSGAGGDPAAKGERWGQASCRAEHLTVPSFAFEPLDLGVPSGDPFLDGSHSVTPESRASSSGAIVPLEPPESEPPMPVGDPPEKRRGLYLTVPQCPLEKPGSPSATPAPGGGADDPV
CYP2C19 activ – human CYP2C19 activators, primary screen, biochemical, luminescence; Cytochrome P450 2C19 (Homo sapiens), P33261; recombinant CYP2C19, luciferin-H EGE luminescence; active compounds read high; 0 = fully inhibited enzyme, 1 = untreated enzyme; activation factor at 5 µM; 96,000 tested, under 10 active; AID 1025, 2008;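 active means activation factor of at least 2 at 5 µM in the primary screen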;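 further: 0 = wells with 2.5 mM tranylcypromine and 1 = vehicle-only wells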
CYP2C9 inhib – blockers of cytochrome P450 2C9 activity – biochemical, luminescence, ADME assay, primary screen | 20% of 96,000 active | CYP2C9 Supersomes, luciferin-H conversion | inhibition, % at 5 µM | AID 777, 2007 | P11712;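 active means blocking of liver enzyme CYP2C9 beyond about 50% at 5 µM, limit read from the data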
CYP2C19 inh – blockers of cytochrome P450 2C19 activity – biochemical, luminescence, ADME assay, primary screen. P33261. CYP2C19 Supersomes, luciferin-H EGE luminescence, 30 min. inhibition, % at 5 µM. 21% of 96,000 active;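 active means CYP2C19 inhibition above a set limit at 5 µM in the primary screen, cut at about 50% in these data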;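 further: plate controls were negative control wells for no effect and 2.5 mM tranylcypromine positive control for full effect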
The depositor's hits bear a star; x = no result shown; ! = not active in a repeat.

SMILES	CYP2C9 act	Cav3 T inh	CYP2C19 activ	CYP2C9 inhib	CYP2C19 inh
CCCN1Cc2cccc(C(=O)N3CCN(c4cc(Cl)ccc4C)CC3)c2C1=O	0	-2.4	0.1	96*	89*
Cc1ccc(-c2noc(CCC(=O)NCc3ccc4c(c3)OCO4)n2)cc1	0.9	-0.45	0.9	9	8
CCOC(=O)c1ccc(NC(=O)CN(Cc2ccc(Cl)cc2)S(C)(=O)=O)cc1	0.2	-3.4	0.1	83*	94*
Cn1cnnc1SCC(=O)Nc1sc2c(c1C(N)=O)CCC2	0.7	0.22	1	33	-2
Nc1nc2c3ccccc3nc(C3CC3)n2n1	0.9	x	0.7	8	34
O=C(CNS(=O)(=O)c1ccc(F)cc1)Nc1ccc(C(F)(F)F)cc1	0.4	-3	0.4	55*	65*
Cc1ccc(OCC(=O)NCc2cccs2)cc1	0.9	-0.036	0.3	13	71*
CCCn1nc(NC(=O)c2cccs2)c2cc3cc(OC)ccc3nc21	0.4	-0.14	0.8	56*	18
CCN(CCCNc1ncnc2nc[nH]c12)c1cccc(C)c1	0.2	x	0.2	78*	83*
CCCCOc1ccc(Cl)cc1CSc1nnc(C)n1N	0.8	-0.37	0.8	20	19
Cn1c(/C=N/NC(=O)c2ccccc2Br)nc2ccccc21	0.4	-4.3*	0.3	62*	69*
Cc1c(Nc2nc3ccccc3nc2N2CCN(c3ccccc3)CC2)c(=O)n(-c2ccccc2)n1C	0.2	-2.5	0.7	75*	35
O=C(C1CC1)N(CCN(Cc1ccccc1)C(=O)C1CC1)Cc1ccccc1	0.7	x	0.5	28	54*
O=C(CSCc1ccccc1Cl)NNC(=S)Nc1ccccc1	0.3	-2.1	0.1	75*	86*
CC12CCC(C(=O)N3CCCCCC3)(OC1=O)C2(C)C (centres undefined)	1	-0.21	1.1	-4	-10
Cc1ccccc1NC(=O)CSc1nnc(Cc2ccccc2)o1	x	0.22	x	x	x
C=CCN=C1SC(C)C(=O)N1S(=O)(=O)c1ccccc1 (centres undefined)	1.4	-1.2	0.3	-36	73*
Cc1cc(C(=O)N(C)Cc2ccc(Br)cc2)no1	0.7	-0.033	0.1	31	92*
Cc1ccccc1NC(=O)CSc1nc(N2CCCCC2)nc(N2CCCCC2)n1	0.9	1	0.9	14	13
CCOC(=O)c1cc2sccc2n1CCCN1C(=O)c2ccccc2C1=O	0.3	-2.6	0.7	69*	32
CS(=O)(=O)N1CC(C(=O)NC2CC2)Oc2ccc(Cl)cc21 (centres undefined)	0.7	0.46	0.5	29	46
COc1ccc(CNC(=O)CCc2c(C)nc3ncnn3c2C)cc1	1.1	x	1.1	-5	-11
CCc1ccccc1NC(=O)c1cc(-c2cccc(O)c2)on1	4.8*	-0.29	1	-379	5
N#Cc1cnn(Cc2ccccc2)c1N	1.1	-0.17	0.9	-9	11
CC(O)Cc1nsc(NC(=O)c2ccc(Br)o2)n1 (centres undefined)	1.1	-0.13	1.1	-8	-5
SMILES	CYP2C9 act	Cav3 T inh	CYP2C19 activ	CYP2C9 inhib	CYP2C19 inh
COCc1cc(C)nc2sc(C(=O)N3CCCCC3)c(N)c12	0.8	1.2	0.9	20	12
Cc1ccc2[nH]c(SCC(=O)N3CCOCC3)nc2c1C	0.8	0.39	0.2	16	81*
CN(C)CCNc1oc(COc2ccc(-c3ccccc3)cc2)nc1C#N	0.8	-2.4	0.8	16	23
O=C1c2ccccc2C(=O)N1CCCC(=O)N1CCCc2ccccc21	1	x	0.2	-2	83*
NC(=O)C1CCN(c2nnnn2-c2ccccc2)CC1	0.9	0.88	0.6	10	42
COc1ccc(N2CCN(C(CNS(=O)(=O)c3cc(F)ccc3F)c3cccnc3)CC2)cc1 (centres undefined)	0.4	x	0.3	57*	74*
COC(=O)CN(C(=S)Nc1ccccc1)C1CC(=O)N(c2ccc(OC)cc2)C1=O (centres undefined)	1	1	0.6	5	42
C/C=C\C=C\C(=O)N1CC2(CC(c3cccc(NC(=O)CC)c3)=NO2)C[C@H]1C(N)=O (some centres undefined)	x	1.4	x	x	x
COc1ccc(CNC(N)=O)cc1	x	0.57	x	x	x
Cc1noc(C)c1C(=O)OC(C(=O)NC1CCCC1)c1ccc(F)cc1 (centres undefined)	0.5	-0.049	0.6	47	37
Cc1oc(-c2ccccc2Cl)nc1CS(=O)CC(=O)NCc1cccs1 (centres undefined)	0.3	-0.35	0.3	69*	71*
O=C(NCC1CCCO1)C1CCCCN1S(=O)(=O)c1ccc(F)cc1 (centres undefined)	1.1	-2.1	1	-6	2
S=c1[nH]nc(-c2ccc(Br)cc2)n1Cc1ccco1	0.9	-1.7	0.7	13	32
COC(=O)c1sccc1NC(=O)Cn1cnc2c1c(=O)n(C)c(=O)n2C	0.8	1.1	0.6	17	41
CC(=O)Nc1ccc(S(=O)(=O)Oc2cccc(N3C(=O)C4CC=CCC4C3=O)c2)cc1 (centres undefined)	0.4	0.012	0.6	59*	43
COC(=O)CSc1nnc(-c2ccoc2C)n1-c1ccc(OC)cc1	0.9	0.55	0.6	8	39
N#CC1=C(S)N=C(N)C(c2nc(-c3ccccc3)cs2)C12CCCC2 (centres undefined)	0	-0.21	0.1	98*	86*
O=C(CSc1c[nH]c2ccccc12)N1CCOCC1	0.9	0.3	0.2	10	84*
COc1ccc(Cc2ccc(OC)c(N)c2)cc1N	1.1	-1.9	0.3	-6	66*
COc1ccc(CCNC2CC(=O)N(CCc3ccccc3)C2=O)cc1OC (centres undefined)	0.8	0.39	0.4	16	60*
Brc1ccc(C2Nc3cccc4cccc(c34)N2)o1	0.8	-5.4*	0.3	20	71*
COc1ccc(-n2c(Cc3cccn3C)nnc2SCC(=O)Nc2ccc(Cl)cc2)cc1	0.1	-4.5*	0.6	85*	37
COc1ccc(C2C(C(=O)OCC3CCCO3)=C(C)NC3=C2C(=O)CC(c2ccco2)C3)cc1O (centres undefined)	0.7	0.027	0.8	33	18
CCOC(=O)N1CCN(C(=O)c2ccccc2Oc2ccccc2)CC1	0.1	x	0.6	94*	42
O=C(Cc1ccccc1)NC1CCN(S(=O)(=O)c2cccc(F)c2)CC1	0.9	1.2	0.3	9	73*
COCCn1c(SCC(=O)N2CCCC2)nnc1-c1ccoc1C	0.8	-0.055	0.9	22	7
COc1ccc(OC)c(NC(=O)CCN2CCN(c3ccccc3F)CC2)c1	0.4	1	0.2	60*	77*
CC1CCCCN1S(=O)(=O)c1ccc(C(=O)Nc2sccc2C(N)=O)cc1 (centres undefined)	0	-0.082	1.1	97*	-6
O=C(COc1ccc(Br)cc1)NCc1ccccn1	0.6	-0.1	0.4	37	65*
